High-throughput results from PubChem.
Most compounds without a hit are left out; they make up all but 5.4% or so of the library.
SKKanGAS inh – S. pyogenes SKKanGAS growth inhibitors in kanamycin, primary screen, streptokinase expression inhibitor project, SKKanGAS strain, BacTiter-Glo luminescence. 6 h. inhibition, % at 7.5 µM. hit rate 1.3% among 300,000;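 active = mean replicate score, as percent of positive control median, at least 50; inconclusive = mean below 50 but one replicate at or above 50; inactive = mean and every replicate below 50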;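 also: strain carries kanamycin resistance gene driven by streptokinase promoter and grows in 40 µg/ml kanamycin; loss of luminescence reflects streptokinase promoter inhibition or plain growth inhibition; 0% = median of DMSO wells and 100% = positive control at its reference dose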
MPTP inh – mitochondrial permeability transition pore inhibitors, primary screen, biochemical, isolated mouse mitochondria, absorbance | Ca2+ swelling absorbance, 30 min | inhibition, % at 10 µM | hit rate 1.4% among 360,000 | AID 602449, 2012;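 active = inhibition of 50% or more, scaled per plate between neutral and stimulator controls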;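 also: 0% = DMSO wells given calcium and 100% = 1 mM EGTA wells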
Mdm2-MdmX inh – inhibitors of human Mdm2-MdmX association, primary screen, cell-based, luminescence, split luciferase, SaOS-2, uHTS | Protein Mdm4 (Homo sapiens) + E3 ubiquitin-protein ligase Mdm2 (Homo sapiens), … | SaOS-2 split-luciferase Mdm2/MdmX complementation | inhibition, % at 8 µM | hit rate 3% among 330,000 | AID 485346, 2010;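 active = inhibition of at least 50% at 8 µM in the primary screen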
Target sequence (O15151 whole entry, looked up): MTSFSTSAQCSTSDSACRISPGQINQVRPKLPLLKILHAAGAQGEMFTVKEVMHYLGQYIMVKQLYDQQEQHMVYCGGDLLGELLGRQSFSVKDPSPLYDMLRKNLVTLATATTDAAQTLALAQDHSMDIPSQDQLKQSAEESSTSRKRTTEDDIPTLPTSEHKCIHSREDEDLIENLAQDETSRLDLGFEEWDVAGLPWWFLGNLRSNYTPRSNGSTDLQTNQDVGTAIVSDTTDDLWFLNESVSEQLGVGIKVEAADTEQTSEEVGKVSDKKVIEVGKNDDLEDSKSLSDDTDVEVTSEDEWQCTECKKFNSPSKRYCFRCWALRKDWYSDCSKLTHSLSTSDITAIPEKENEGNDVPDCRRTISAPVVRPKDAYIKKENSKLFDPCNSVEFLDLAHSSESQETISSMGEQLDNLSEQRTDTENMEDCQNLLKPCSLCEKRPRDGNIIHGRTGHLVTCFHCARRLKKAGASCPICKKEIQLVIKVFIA
Target sequence (Q00987 whole entry, looked up): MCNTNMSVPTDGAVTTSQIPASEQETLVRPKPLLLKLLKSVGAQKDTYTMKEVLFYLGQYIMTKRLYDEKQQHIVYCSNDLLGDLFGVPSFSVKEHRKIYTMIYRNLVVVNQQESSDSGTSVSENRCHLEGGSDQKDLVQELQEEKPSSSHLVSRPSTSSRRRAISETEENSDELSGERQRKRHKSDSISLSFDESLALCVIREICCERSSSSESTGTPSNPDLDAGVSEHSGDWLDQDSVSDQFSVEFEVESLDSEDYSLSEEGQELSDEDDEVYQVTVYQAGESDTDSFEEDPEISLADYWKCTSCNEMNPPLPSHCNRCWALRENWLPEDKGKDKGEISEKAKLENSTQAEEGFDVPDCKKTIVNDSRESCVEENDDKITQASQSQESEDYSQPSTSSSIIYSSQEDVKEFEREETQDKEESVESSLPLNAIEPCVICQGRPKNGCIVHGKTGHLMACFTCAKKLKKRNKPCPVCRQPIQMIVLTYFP
CSC inhib – cancer stem cell viability inhibitors, primary screen, luminescence. cancer stem cell-like cells viability. inhibition, % at 7.5 µM. hit rate 1.1% among 300,000; in the data active = inhibition above about 75%; inconclusive = no clear call, values can overlap the other calls; tested in HMLE shEcad cells
Calb FLC – C. albicans growth inhibition with fluconazole, primary screen, CaCi-2 strain, Alamar Blue fluorescence; C. albicans CaCi-2 (fluconazole-resistant clinical isolate) + fluconazole, 48 h; growth inhibition, % (test concentration not listed); hit rate 0.57% among 300,000; AID 1979, 2009;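 active = growth inhibition above about 58% in most replicates, limit read from the data, passing the limit was not always enough; inconclusive = exactly half the replicates above a set limit; inactive = most replicates below a set limit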;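 also: all wells also contain fluconazole at 8 µg/ml as a sub-toxic cotreatment; 0% = median of DMSO wells and 100% = median of geldanamycin control wells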
Beta apoptosis – inhibitors of cytokine-induced beta cell apoptosis, primary screen, luminescence. protection from apoptosis, % (concentration not given with the values). hit rate 0.8% among 300,000. INS-1E cytokine-induced death, ATP luminescence, 48 h; percent of positive-control rescue, neutral wells zero;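 active = Every replicate reaches about 75%, or at least half do and their mean reaches it too, limit read from the data; inconclusive = At least half of replicates reach the limit but their mean does not; inactive = Under half of replicates reach the limit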;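 also: 0% = cytokine-treated negative control wells and 100% = positive control rescue; higher means more ATP so stronger rescue from cytokine killing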
* hit, by the source's call.

CC(=O)NC(Cc1ccccc1C)C(=O)NC1CCN(c2nnnn2-c2ccccc2)CC1 (configuration not stated) was read as SKKanGAS inh -6, MPTP inh 0, Mdm2-MdmX inh -36, CSC inhib -17, Calb FLC -4 and Beta apoptosis 6.
For O=S1(=O)c2ccccc2N=NN1Cc1ccc(Cl)c(Cl)c1 the results were SKKanGAS inh 13, Mdm2-MdmX inh -7, CSC inhib -6, Calb FLC -6 and Beta apoptosis -10.
`C/C(=N\NC(=O)c1cc(Br)ccc1O)c1cccc(NC(=O)c2ccccc2F)c1` gave SKKanGAS inh 63*, MPTP inh 7, Mdm2-MdmX inh 19, CSC inhib 17, Calb FLC 10 and Beta apoptosis 1.
Cc1cccc(-n2nc(C)c3c2NC2=C(C(=O)CCC2)C3c2ccccn2)c1 (configuration not stated) was read as SKKanGAS inh 15, MPTP inh -1, Mdm2-MdmX inh -29, CSC inhib -4, Calb FLC -16 and Beta apoptosis -2.
CCCNC(=O)CSc1nccn1Cc1ccco1 was read as SKKanGAS inh -7, MPTP inh 0, Mdm2-MdmX inh 22, CSC inhib -4, Calb FLC -5 and Beta apoptosis -1.
For CCn1c(=O)c(C(=O)NNC(=O)c2ccccc2Cl)c(O)c2ccccc21 the results were SKKanGAS inh 58*, MPTP inh 3, Mdm2-MdmX inh 34, Calb FLC 6 and Beta apoptosis -3.
For C#CCOCCOCCOCCNc1nc(N2CCN(C(=O)CCCCCCCCCCNC(=O)[C@H]([C@@H](C)CC)n3cc(CCCCCN)nn3)CC2)nc(N2CCN(C(=O)CCCCCCCCCCNC(=O)[C@H]([C@@H](C)CC)n3cc(CCCCN=C(N)N)nn3)CC2)n1 the results were MPTP inh -15, Mdm2-MdmX inh -20, CSC inhib -15 and Beta apoptosis 98*.
CC(C)(C)c1ccc(Oc2ccc(NC(=O)C3CC=CCC3C(=O)O)cc2)cc1 (configuration not stated) was read as SKKanGAS inh -10, MPTP inh 0, Mdm2-MdmX inh -19, CSC inhib 80*, Calb FLC -14 and Beta apoptosis 2.
`CN(C)C1=NC[C@H](Cc2ccccc2)N1CCCC1CCCCC1` gave MPTP inh 3, Mdm2-MdmX inh 43, CSC inhib 27 and Beta apoptosis 87*.
`O=C(/C=N/NC(=O)c1ccccc1Br)c1ccccc1` gave SKKanGAS inh -2, MPTP inh -1, Mdm2-MdmX inh -6, CSC inhib 2, Calb FLC 5 and Beta apoptosis -4.
Screening CCCCOc1ccccc1N1CCN(CCCN2C(=O)C3CCCN3C2=O)CC1 (configuration not stated) returned SKKanGAS inh 3, MPTP inh 0, Mdm2-MdmX inh 5, CSC inhib -5, Calb FLC 1 and Beta apoptosis -8.
Cc1cc(N2CCCCC2)n2ncc(-c3ccc(Cl)cc3)c2n1 was read as SKKanGAS inh 18, MPTP inh 0, Mdm2-MdmX inh 49, CSC inhib 84*, Calb FLC 3 and Beta apoptosis 1.
`CC1(C)CC(=O)C=C(C(=O)N2CCCC(CCC(=O)NCc3ccccc3F)C2)O1` (configuration not stated) gave SKKanGAS inh -6, MPTP inh 0, Mdm2-MdmX inh 5, CSC inhib -9, Calb FLC -8 and Beta apoptosis -1.
`O=C(O)c1ccc(N/N=C/c2ccc(-c3cccc(Cl)c3)o2)cc1` gave SKKanGAS inh 70*, MPTP inh 5, Mdm2-MdmX inh -119, CSC inhib 10, Calb FLC -9 and Beta apoptosis -8.
For O=C(C1=NOC2(C1)C(=O)N(Cc1ccccc1)c1ccccc12)N1CCOCC1 (configuration not stated) the results were MPTP inh 0.
For COc1cc([N+](=O)[O-])cc(/C=N\NC(=O)C2COc3ccccc3O2)c1O (configuration not stated) the results were SKKanGAS inh 104*, MPTP inh -11, Mdm2-MdmX inh 38, CSC inhib 21, Calb FLC 7 and Beta apoptosis 17.
`CCOC(=O)c1cnc2c(Cl)cccc2c1NCCCN1CCOCC1` gave SKKanGAS inh -7, MPTP inh 2, Mdm2-MdmX inh -2, CSC inhib -13, Calb FLC 10 and Beta apoptosis 9.
O=C(CCCc1ccccc1)Nc1ccc(Br)cc1F was read as SKKanGAS inh 2, MPTP inh 5, Mdm2-MdmX inh -3, CSC inhib 20, Calb FLC -8 and Beta apoptosis -7.
For CN(C(=O)COC(=O)c1ccccc1Cc1ccccc1)c1c(N)n(Cc2ccccc2)c(=O)[nH]c1=O the results were SKKanGAS inh -9, MPTP inh 0, Mdm2-MdmX inh 40, CSC inhib -2 and Beta apoptosis -3.
NC(=S)N/N=C/c1ccc(C23CC4CC(CC(C4)C2)C3)cc1 was read as SKKanGAS inh 100*, Mdm2-MdmX inh 46, CSC inhib 113*, Calb FLC -2 and Beta apoptosis 77*.
Screening Cc1ccc(-n2cnn(-c3ccc([N+](=O)[O-])cc3[N+](=O)[O-])c2=O)cc1 returned SKKanGAS inh 7, MPTP inh 0, Mdm2-MdmX inh -16, CSC inhib 9, Calb FLC 12 and Beta apoptosis -2.
CC1CCN(C(=O)COC(=O)c2ccc3ccccc3n2)CC1 was read as MPTP inh 1, Mdm2-MdmX inh -7, CSC inhib -6 and Beta apoptosis 2.
Cc1ccc(Sc2ccc(/C=C3/C(=O)NN(c4ccccc4)C3=O)o2)cc1 was read as SKKanGAS inh -6, MPTP inh 13, Mdm2-MdmX inh -1, CSC inhib 89*, Calb FLC -11 and Beta apoptosis 3.
`Oc1[nH]c2ccccc2c1N=Nc1ccccn1` gave MPTP inh -1.
Screening CC1(C)C(O)=C(c2nc3ccccc3[nH]2)C(=N)N1c1ccccc1 returned SKKanGAS inh 25, MPTP inh -1, Mdm2-MdmX inh -16, CSC inhib -14, Calb FLC 100* and Beta apoptosis 26.
O=C(NNc1ccccc1)C(=O)N1CCCCC1 was read as SKKanGAS inh 1, MPTP inh -1, Mdm2-MdmX inh 16, CSC inhib 111* and Calb FLC 13.
COc1ccc(CC(=O)NNC(=O)c2ccoc2C)cc1OC was read as SKKanGAS inh 3, MPTP inh -2, Mdm2-MdmX inh -12, CSC inhib -7, Calb FLC -3 and Beta apoptosis 0.
Cc1cccc(N2NC(=O)/C(=C/c3ccc(-c4ccc(Cl)c(C(=O)O)c4)o3)C2=O)c1 was read as SKKanGAS inh -7, MPTP inh 1 and Calb FLC 103*.
For O=C(c1ccccc1)c1cc2ccc(O)cc2oc1=O the results were SKKanGAS inh 62*, MPTP inh 4, Mdm2-MdmX inh 3, CSC inhib 7, Calb FLC -6 and Beta apoptosis -3.
